# ± gives the standard deviation of the averaged measurements.
# Tests used:
# Assay in all cases: cell viability (% of vehicle); higher = less cytotoxic
# [1] = system: HCI01 (cells of a triple-negative basal-like breast cancer xenograft); details: 1 µM; 72 h
# [2] = system: UCD52 (cells of a triple-negative basal-like breast cancer xenograft); details: 1 µM; 72 h
# [3] = system: WHIM2 (cells of a triple-negative basal-like breast cancer xenograft); details: 1 µM; 72 h
# [4] = system: WHIM30 (cells of a triple-negative basal-like breast cancer xenograft); details: 1 µM; 72 h
# [5] = system: HCI01; details: 10 µM; 72 h
# [6] = system: HCI03 (cells of an ER-positive luminal breast cancer xenograft); details: 10 µM; 72 h
# [7] = system: HCI09 (cells of a triple-negative luminal androgen receptor type breast cancer xenograft); details: 10 µM; 72 h
# [8] = system: HCI11 (cells of an ER-positive luminal breast cancer xenograft); details: 10 µM; 72 h
# [9] = system: HCI13 (cells of an ER-positive luminal breast cancer xenograft); details: 10 µM; 72 h
# [10] = system: HCI16 (cells of a triple-negative basal-like breast cancer xenograft); details: 10 µM; 72 h
# [11] = system: UCD52; details: 10 µM; 72 h
# [12] = system: WHIM2; details: 10 µM; 72 h
# [13] = system: WHIM30; details: 10 µM; 72 h
SMILES,cell viability [1],cell viability [2],cell viability [3],cell viability [4],cell viability [5],cell viability [6],cell viability [7],cell viability [8],cell viability [9],cell viability [10],cell viability [11],cell viability [12],cell viability [13]
COc1cc2c(Oc3ccc(NC(=O)C4(C(=O)Nc5ccc(F)cc5)CC4)cc3F)ccnc2cc1OCCCN1CCOCC1,89.1,48.2,71.2,70.2,35.4 ± 4.4,55,65.7 ± 32,52.7,60.2 ± 6.2,48,28 ± 2.1,50.1 ± 11,64.8 ± 15
CCOC(=O)c1c(CSc2ccccc2)n(C)c2cc(Br)c(O)c(CN(C)C)c12.Cl [Arbidol HCl],86.5,78.9,82.9,92.6,82.6 ± 33,87.3,58.6 ± 4.3,114,64.4 ± 11,92.3,35.7 ± 1.1,39.3 ± 9.1,85.2 ± 6.7
COc1cccc2c1C(=O)c1c(O)c3c(c(O)c1C2=O)C[C@@](O)(C(C)=O)C[C@@H]3O[C@H]1C[C@H](N)[C@H](O)[C@H](C)O1.Cl [Daunorubicin HCl],128,27.8,23.1,48,32.2 ± 4.8,141,32.8 ± 8.5,31.2,41.3 ± 3.9,49.9,30.4 ± 2.6,42.07 ± 0.39,44.6 ± 10
COC(=O)C1=C(C)NC(C)=C(C(=O)OCCN(C)Cc2ccccc2)C1c1cccc([N+](=O)[O-])c1.Cl (configuration not stated) [Nicardipine HCl],108,94.4,93.5,100,66 ± 2.2,99.9,35.5 ± 4.3,65.4,55.4 ± 8.6,126,55.37 ± 0.27,48.8 ± 8.4,80 ± 5.5
CC[C@@]1(O)C(=O)OCc2c1cc1n(c2=O)Cc2cc3c(CN(C)C)c(O)ccc3nc2-1 [Topotecan],65.9,101,56.5,37.4,42.8 ± 6.2,128,28.1 ± 0.98,44.4,49.1 ± 5.8,73,42.4 ± 0.96,44.5 ± 3.2,83.2 ± 6.8
COC(=O)C1=C(C)NC(C)=C(C(=O)OC2CCCN(Cc3ccccc3)C2)C1c1cccc([N+](=O)[O-])c1.Cl (configuration not stated) [Benidipine HCl],96.3,88.8,105,93.7,82.1 ± 16,68.3,27.9 ± 14,83.2,36.2 ± 7.7,87.5,51.4 ± 7.1,31.1 ± 6.1,64 ± 4.1
Clc1ccc(C(Cn2ccnc2)OCc2c(Cl)cccc2Cl)c(Cl)c1.O=[N+]([O-])O (configuration not stated) [Isoconazole nitrate],123,112,126,105,57.9 ± 28,119,25.8 ± 3.4,101,54.2 ± 8.2,140,44.1 ± 5.8,52.1 ± 6.9,100 ± 2.2
C=CC(=O)N1CCC(Oc2cc3c(Nc4ccc(Cl)c(Cl)c4F)ncnc3cc2OC)CC1 [Poziotinib],62.3,36.5,32.9,50.7,39.4 ± 14,48.7,47.1 ± 2.5,48,34.2 ± 4.1,66.1,44.2 ± 4.5,50.5 ± 5.6,35.8 ± 10
COC(=O)c1ccc2c(c1)NC(=O)C2=C(Nc1ccc(N(C)C(=O)CN2CCN(C)CC2)cc1)c1ccccc1 [Nintedanib (BIBF 1120)],83.1,46,46.6,51.2,70.5 ± 19,63.6,51.4 ± 46,59,71.2 ± 12,85.5,34.9 ± 2.4,65.2 ± 15,47 ± 11
COc1cc2ncnc(Nc3ccc(F)c(Cl)c3)c2cc1NC(=O)C=CCN1CCCCC1,70.8,40,43.9,54.6,34.5 ± 3.5,49.8,22.3 ± 1.4,57,24.6 ± 15,55.1,29.7 ± 2.9,43.9 ± 9.3,47.4 ± 1.6
COc1ccc2c(O[C@H]3CC4C(=O)N(C)CCCC/C=C\[C@H]5C[C@@]5(C(=O)NS(=O)(=O)C5CC5)NC(=O)[C@@H]4C3)cc(-c3nc(C(C)C)cs3)nc2c1C (some centres not stated) [Simeprevir],104,90.4,106,86.7,29.8 ± 3.8,39.5,20.8 ± 2.6,72.7,38.5 ± 3.4,28.7,32.64 ± 0.11,39 ± 3.6,28.5 ± 2.1
Cl.Cl.O=C1c2c(O)ccc(O)c2C(=O)c2c(NCCNCCO)ccc(NCCNCCO)c21 [Mitoxantrone HCl],105,36.2,27.3,37.2,55.3 ± 38,111,25.9 ± 0.83,55.7,73.4 ± 11,117,27.5 ± 0.38,41.3 ± 18,65.4 ± 12
COc1cc(C(=O)NS(=O)(=O)c2ccccc2C)ccc1Cc1cn(C)c2ccc(NC(=O)OC3CCCC3)cc12 [Zafirlukast],93.6,95.3,111,97.2,24.1 ± 0.82,87.8,22.3 ± 1.4,86.4,111 ± 2.8,106,78.7 ± 6.7,42.6 ± 1.2,116 ± 8.7
CCc1c(Cl)c(O)c(Cl)c(O)c1C(=O)OC1C(C)OC(OCC2=CC=CCC(O)C(C)=CC(CC)C(OC3OC(C)(C)C(OC(=O)C(C)C)C(O)C3O)C(C)=CC(C)=CCC(C(C)O)OC2=O)C(OC)C1O (configuration not stated) [Fidaxomicin],99.3,110,122,102,39.9 ± 12,65.5,28.6 ± 7.5,72.7,46.3 ± 0.086,56.3,44.6 ± 6.6,40.7 ± 8.9,29.3 ± 0.66
CN(C)CCOc1ccc(C(=C(CCCl)c2ccccc2)c2ccccc2)cc1.O=C(O)CC(O)(CC(=O)O)C(=O)O [Toremifene Citrate],127,98.4,119,102,37.2 ± 1.9,63.8,34.3 ± 1.8,86.8,46.4 ± 2.6,73.2,38.3 ± 2.4,43.3 ± 4.1,54.4 ± 4.8
Cc1cc(-n2c(=O)[nH]c(=O)n(C)c2=O)ccc1Oc1ccc(SC(F)(F)F)cc1 [Toltrazuril],90.8,97.6,105,90.8,75.8 ± 1.2,132,61.9 ± 18,84,117 ± 11,115,79.5 ± 4.9,41.3 ± 3.9,98.6 ± 14
CCCCc1oc2ccc(NS(C)(=O)=O)cc2c1C(=O)c1ccc(OCCCN(CCCC)CCCC)cc1.Cl [Dronedarone HCl],110,86.5,106,76.2,29.3 ± 12,48,24.4 ± 12,66.1,34.9 ± 1.1,46.6,30.9 ± 5.9,40.9 ± 14,33.3 ± 5.1
COc1cc2c(Oc3ccc4[nH]c(C)cc4c3F)ncnc2cc1OCCCN1CCCC1 [Cediranib (AZD217)],81.9,29.2,25.6,47.5,69.3 ± 10,54,43.8 ± 19,61.5,57.7 ± 16,70.1,50.84 ± 0.26,38.2 ± 7.5,68.3 ± 4.1
Cl.OC(c1cc(C(F)(F)F)nc2c(C(F)(F)F)cccc12)C1CCCCN1 (configuration not stated) [Mefloquine hydrochloride],97.5,66,103,74,31.9 ± 1.3,40.5,23.9 ± 5.5,51.4,44.6 ± 6.4,30,30.3 ± 5.2,37.7 ± 2,49 ± 2.9
[O-]n1ccccc1=S.[O-]n1ccccc1=S.[Zn+2] [Zinc Pyrithione],52,67.2,70.2,65.3,16 ± 11,45.1,29.6 ± 26,24.8,144 ± 130,43.1,25.6 ± 1.7,33 ± 8.9,45.5 ± 4.8
CCOC(=O)C1=C(COCCN)NC(C)=C(C(=O)OC)C1c1ccccc1Cl.O=S(=O)(O)c1ccccc1 (configuration not stated) [Amlodipine Besylate],93.3,97.5,107,88.5,94.062 ± 0.027,115,63.8 ± 45,110,97.8 ± 2.3,102,50 ± 3.2,37 ± 1.7,81.2 ± 8.3
CCN(CC)CCNC(=O)c1c(C)[nH]c(C=C2C(=O)Nc3ccc(F)cc32)c1C.O=C(O)CC(O)C(=O)O [Sunitinib malate],73.4,64.6,96,69.2,37.7 ± 18,73.6,11.3 ± 0.53,111,58.1 ± 1.6,128,15.3 ± 1.1,31.7 ± 12,41.7 ± 11
CN(C)CC=CC(=O)Nc1cc2c(Nc3ccc(F)c(Cl)c3)ncnc2cc1OC1CCOC1 (configuration not stated) [Afatinib (BIBW2992)],71.3,27.2,50.9,49.6,25.61 ± 0.24,47.7,15.1 ± 1.8,73.5,43.4 ± 1.5,55.4,18.7 ± 0.37,34.6 ± 2.6,44.3 ± 6.3
O=C(O)CO.[NH2-].[NH2-].[Pt+2] [Nedaplatin],85.1,103,105,79.4,52.5 ± 16,89,87.8 ± 5.8,96.8,97 ± 12,51.1,33.06 ± 0.081,56.2 ± 5.7,66 ± 3.2
Cc1nc(Nc2ncc(C(=O)Nc3c(C)cccc3Cl)s2)cc(N2CCN(CCO)CC2)n1,78.6,39.7,67.7,55.6,59.7 ± 21,53.7,53.2 ± 2.6,60.3,40.2 ± 3.5,40.5,39.3 ± 3.5,39.3 ± 3.4,57.8 ± 1.2
CC(NCCCc1cccc(C(F)(F)F)c1)c1cccc2ccccc12.Cl (configuration not stated) [Cinacalcet HCl],94.5,85.7,76.7,81.6,38.8 ± 2.6,46.8,21.6 ± 4.7,64.8,43.3 ± 2.8,43.6,29.6 ± 2.4,43.2 ± 5.7,27.6 ± 1.3
CN1CCN(CCOc2cc(OC3CCOCC3)c3c(Nc4c(Cl)ccc5c4OCO5)ncnc3c2)CC1 [Saracatinib (AZD0530)],67.9,38.7,33.9,57.5,63.85 ± 0.43,48.7,68.3 ± 18,105,53 ± 1.4,69.1,43.8 ± 5.4,40.2 ± 11,84.6 ± 3.6
CCCSc1nc(NC2CC2c2ccc(F)c(F)c2)c2nnn(C3CC(OCCO)C(O)C3O)c2n1 (configuration not stated) [Ticagrelor],97.8,91,89.7,75.5,41.1 ± 38,122,47.6 ± 30,80.5,46.1 ± 3.6,80,64.95 ± 0.47,41.2 ± 12,97.7 ± 5.2
Clc1ccc(CSC(Cn2ccnc2)c2ccc(Cl)cc2Cl)cc1.O=[N+]([O-])O (configuration not stated) [Sulconazole Nitrate],95.2,96.5,108,92.9,28.4 ± 6.5,77.3,24.5 ± 2.6,78.3,40.1 ± 3,74.1,35.2 ± 2.8,34.9 ± 8.5,119 ± 0.69

# Reference: the supplement of paper PMC6992640
